In PubChem BioAssay (NCATS):
Records with an inconclusive call do not appear. Activity calls are given as the source filed them. Unless noted, calls come from the whole dose curve; as a rule, active = well fitted cell-killing curve with a large enough effect; inconclusive = small, poorly fitted or top-dose-only effect; inactive = flat fitted curve, though single readings scatter.

Assays:
[1] = Cell Viability - LYMP2-025 (AID 976);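 note: series mostly up to about 92 µM; plate controls were DMSO only for no effect and tetraoctylammonium bromide control for full effect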
Procedure, shortened: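 In qHTS format, LYMP2-025 lymphoblastoid cells in complete culture medium received compound for 24 hr; ATP-based CellTiter-Glo signal gave viability, with AC50 derived by Hill equation.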

[2] = Cell Viability - LYMP2-002 (AID 977);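 note: series mostly up to about 92 µM; plate controls were DMSO only for no effect and 92 µM tetraoctylammonium bromide for full effect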
Procedure, shortened: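 Luminescent ATP readout (CellTiter-Glo, 30 min room temperature) after 24 h compound exposure at 37 C of a human lymphoblastoid line, 2500 cells/well. AC50 values derived by standard Hill fitting of qHTS concentration-response data.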

[3] = Cell Viability - LYMP2-006 (AID 978); note: series mostly up to about 92 µM; % is set by controls: 0 for no effect and ±100 for the full control effect; nearly all actives have a fitted effect of over 60% in size
Procedure, shortened: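 Potency values are Hill-fit AC50s for decreases in intracellular ATP (CellTiter-Glo luminescence). LYMP2-006 lymphoblastoid cells, 2500 per well, were exposed to compound in complete culture medium for 24 hr at 37 C.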

[4] = Cell Viability - LYMP2-007 (AID 979);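 note: cells exposed to compound for 24 h before reading; 0% = DMSO only and the negative end = 92 µM tetraoctylammonium bromide; nearly all actives have a fitted effect of over 60% in size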
Procedure, shortened: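 Acute toxicity is scored as a concentration-dependent fall in intracellular ATP in human lymphoblastoid cells treated 24 hr at 37 C, measured by luciferase luminescence; Hill-equation modelling yields AC50.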

[5] = Cell Viability - LYMP2-008 (AID 980); note: % is set by controls: 0 for no effect and ±100 for the full control effect; nearly all actives have a fitted effect of over 60% in size
Procedure, shortened: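 Acute cytotoxicity is scored as concentration-dependent loss of cellular ATP in a human lymphoblastoid line after 24 hr treatment at 37 C. ATP is quantified by luciferase luminescence.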

[6] = Cell Viability - LYMP2-010 (AID 981); note: % is set by controls: 0 for no effect and ±100 for the full control effect; nearly all actives have a fitted effect of over 55% in size
Procedure, shortened: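 Acute toxicity is scored as a concentration-dependent loss of cellular ATP in human lymphoblastoid cells after 24 hr compound exposure in complete medium. Tetraoctylammonium bromide is the positive control.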

[7] = Cell Viability - LYMP2-012 (AID 982);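 note: cellular ATP by luciferase luminescence where a drop means cytotoxicity; cells exposed to compound for one day before reading; 0% = DMSO only and full loss = 92 µM tetraoctylammonium bromide; nearly all actives have a fitted effect of over 55% in size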
[8] = Cell Viability - LYMP2-014 (AID 983);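 note: series mostly up to about 92 µM; plate controls were DMSO only for no effect and 92 µM tetraoctylammonium bromide for full effect; nearly all actives have a fitted effect of over 50% in size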
Procedure, shortened: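 Decrease in intracellular ATP after 24 hr treatment at 37 C, measured by luciferase luminescence, indicated cytotoxicity. Concentration-response data were fitted with the standard Hill equation to give AC50.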

[9] = Cell Viability - LYMP2-016 (AID 984); note: % is set by controls: 0 for no effect and ±100 for the full control effect; nearly all actives have a fitted effect of over 55% in size
Procedure, shortened: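 Cytotoxicity was scored by luminescent ATP content (CellTiter-Glo) after 24 h compound exposure at 37 C of a human lymphoblastoid line at 2500 cells/well. Concentration-response data were fitted to the Hill equation for AC50.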

[10] = Cell Viability - LYMP2-018 (AID 985);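 note: compound exposure lasted 24 hr at 37 °C; plate controls were DMSO only for no effect and tetraoctylammonium bromide at 92 µM for full effect; nearly all actives have a fitted effect of over 50% in size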
Procedure, shortened: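 Acute cytotoxicity is scored as a concentration-dependent drop in intracellular ATP after 24 hr exposure of the lymphoblastoid line in complete culture medium, measured by luciferase luminescence. Potency is expressed as AC50 from Hill modelling.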

[11] = Cell Viability - LYMP2-020 (AID 986);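 note: series mostly up to about 92 µM; plate controls were DMSO only for no effect and tetraoctylammonium bromide at 92 µM for full effect; nearly all actives have a fitted effect of over 55% in size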
Procedure, shortened: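 Acute cytotoxicity in a human lymphoblastoid line is scored as a concentration-dependent fall in cellular ATP after 24 hr at 37 C in complete medium. The positive control is tetraoctylammonium bromide, and potency is given as Hill-fit AC50.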

[12] = Cell Viability - LYMP2-022 (AID 987)
Procedure, shortened: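 Acute toxicity in a human lymphoblastoid line is scored as decreased intracellular ATP after 24 hr compound treatment at 37 C. ATP is measured by CellTiter-Glo luminescence; curves are fitted with the Hill equation to give AC50.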

[13] = Cell Viability - LYMP2-024 (AID 988);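 note: plate controls were DMSO only for no effect and 92 µM tetraoctylammonium bromide for full effect; nearly all actives have a fitted effect of over 60% in size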
Procedure, shortened: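 Acute toxicity is measured as concentration-dependent loss of intracellular ATP in a human lymphoblastoid line treated 24 hours at 37 C. Luciferase luminescence quantifies ATP; AC50 values come from standard Hill-equation modelling.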

[14] = Cell Viability - LYMP2-026 (AID 989); note: % is set by controls: 0 for no effect and ±100 for the full control effect; nearly all actives have a fitted effect of over 50% in size
Procedure, shortened: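 Concentration-dependent loss of intracellular ATP in human lymphoblastoid cells after 24 hr at 37 C, quantified by luciferase luminescence. AC50 derived from standard Hill equation.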

[15] = Cell Viability - LYMP1-002 - Assay at 24 hr (AID 993); note: % is set by controls: 0 for no effect and ±100 for the full control effect
Procedure, shortened: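 qHTS, LYMP1-002 lymphoblastoid, 24 h cpd, 37 C, CellTiter-Glo ATP luminescence; AC50 via Hill eq.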

[16] = qHTS Assay for Identification of Small Molecule Inducers of Hypoxia Response (AID 2120; active = well fitted curve in the direction sought with a large enough effect in the signal ratio, with a control signal flat, not every such curve was filed as active; the % refers to the signal ratio; note: 0% is about no effect)
Procedure, shortened: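 Induction of beta-lactamase reporter activity was measured in CellSensor HRE-bla ME-180 cells after 17 h compound treatment at 37 degrees C, using CCF4 substrate and the 460nm/530nm emission ratio to derive AC50 values.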

[17] = molecular target: Estrogen receptor (Homo sapiens) (UniProt P03372); test: qHTS assay for small molecule agonists of estrogen receptor alpha signaling (AID 588514; calls by dose curve;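 note: 0% = vehicle only and 100% = reference agonist; nearly all actives have a fitted effect of over 70% in size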)
Procedure, shortened: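 Reporter-gene assay. […] controls beta-lactamase in HEK 293 GripTite cells; after 18 hrs with compound, CCF4 substrate is added for 2 hrs and fluorescence is read.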

[18] = Cell Viability - LYMP1-002 - Assay at 40 hr (AID 994)
Procedure, shortened: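 Viability in the human lymphoblastoid line was measured as intracellular ATP via CellTiter-Glo after 40 hr compound exposure. Tetraoctylammonium bromide served as positive control.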

[19] = molecular target: Androgen receptor (Homo sapiens) (UniProt P10275); test: qHTS assay for small molecule agonists of androgen receptor signaling (AID 588515; active = well fitted curve in the direction sought with a large enough effect in the signal ratio, with a control signal flat; the % refers to the signal ratio; note: % is set by controls: 0 for no effect and ±100 for the full control effect); conditions: AR-UAS-bla HEK293, beta-lactamase ratio, agonist 16 h; hits give high values
Procedure, shortened: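 EC50 and efficacy came from Hill fits of titrations (up to 92 uM) normalized to 30 nM R1881 as 100% and DMSO as 0%. Compound exposure was 16 h at 37 C on AR-UAS-bla HEK293 cells, with a 405/460/530 nm CCF4 fluorescence read.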

Chain of Estrogen receptor (Homo sapiens) (P03372 whole entry, looked up): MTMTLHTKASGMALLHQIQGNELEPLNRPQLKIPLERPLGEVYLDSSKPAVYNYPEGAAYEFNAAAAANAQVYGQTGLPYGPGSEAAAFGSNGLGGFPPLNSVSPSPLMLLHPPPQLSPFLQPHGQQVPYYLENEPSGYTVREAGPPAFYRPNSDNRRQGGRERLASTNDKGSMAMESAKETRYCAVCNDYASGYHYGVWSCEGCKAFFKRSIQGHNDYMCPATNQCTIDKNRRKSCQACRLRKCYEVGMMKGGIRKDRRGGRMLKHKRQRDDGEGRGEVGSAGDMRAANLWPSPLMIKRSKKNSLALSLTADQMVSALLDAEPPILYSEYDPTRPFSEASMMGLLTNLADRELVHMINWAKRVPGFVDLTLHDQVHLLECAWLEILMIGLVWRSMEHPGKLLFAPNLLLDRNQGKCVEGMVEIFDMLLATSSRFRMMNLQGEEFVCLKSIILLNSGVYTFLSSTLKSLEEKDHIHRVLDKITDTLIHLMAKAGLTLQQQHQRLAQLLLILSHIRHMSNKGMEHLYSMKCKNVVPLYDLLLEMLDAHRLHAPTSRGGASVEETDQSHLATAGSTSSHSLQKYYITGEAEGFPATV
Chain of Androgen receptor (Homo sapiens) (P10275 whole entry, looked up): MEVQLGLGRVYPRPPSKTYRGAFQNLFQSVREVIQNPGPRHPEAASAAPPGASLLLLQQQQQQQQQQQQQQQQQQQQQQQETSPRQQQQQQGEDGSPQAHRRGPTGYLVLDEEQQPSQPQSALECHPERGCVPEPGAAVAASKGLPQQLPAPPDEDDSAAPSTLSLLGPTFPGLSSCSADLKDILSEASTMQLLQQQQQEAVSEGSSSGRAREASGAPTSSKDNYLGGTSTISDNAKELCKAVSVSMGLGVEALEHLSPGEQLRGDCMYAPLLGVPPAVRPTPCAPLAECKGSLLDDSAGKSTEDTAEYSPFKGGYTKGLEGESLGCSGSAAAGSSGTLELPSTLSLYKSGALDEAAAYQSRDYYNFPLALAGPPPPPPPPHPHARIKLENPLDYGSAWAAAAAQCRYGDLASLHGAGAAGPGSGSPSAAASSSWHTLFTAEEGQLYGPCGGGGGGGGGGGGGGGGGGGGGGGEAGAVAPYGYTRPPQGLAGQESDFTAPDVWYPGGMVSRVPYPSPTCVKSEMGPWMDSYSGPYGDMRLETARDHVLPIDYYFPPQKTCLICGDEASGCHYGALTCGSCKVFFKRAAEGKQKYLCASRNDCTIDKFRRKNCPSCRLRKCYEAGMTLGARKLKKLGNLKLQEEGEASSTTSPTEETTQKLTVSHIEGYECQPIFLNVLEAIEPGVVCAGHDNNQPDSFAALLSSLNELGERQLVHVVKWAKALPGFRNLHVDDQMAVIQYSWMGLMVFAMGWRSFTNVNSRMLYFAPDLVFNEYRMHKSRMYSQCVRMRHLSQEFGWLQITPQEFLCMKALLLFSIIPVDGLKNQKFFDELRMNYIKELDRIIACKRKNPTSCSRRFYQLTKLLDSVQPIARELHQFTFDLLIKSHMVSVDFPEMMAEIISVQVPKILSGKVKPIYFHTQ

CCCCOCCOCCSC#N
inactive: Potency [1] | Potency [2] | Potency [3] | Potency [4] | Potency [5] | Potency [6] | Potency [7] | Potency [8] | Potency [9] | Potency [10] | Potency [11] | Potency [12] | Potency [13] | outcome [14] | Potency [15] | outcome [16]

CC(C)(c1cc(Br)c(OCC(Br)CBr)c(Br)c1)c1cc(Br)c(OCC(Br)CBr)c(Br)c1 (stereo unspecified)
inactive: Potency [1] | Potency [2] | Potency [3] | Potency [5] | Potency [6] | Potency [7] | Potency [8] | Potency [9] | Potency [10] | Potency [12] | Potency [13] | outcome [14] | Potency [15] | outcome [16] | Potency [17]

C=Cc1ccccc1C=C
inactive: Potency [1] | Potency [2] | Potency [3] | Potency [5] | Potency [6] | Potency [7] | Potency [8] | Potency [9] | Potency [10] | Potency [11] | Potency [12] | Potency [13] | Potency [15] | Potency [18] | outcome [16] | Potency [17]

CC(=O)c1cc(C)oc1C
inactive: Potency [1] | Potency [2] | Potency [3] | Potency [4] | Potency [5] | Potency [6] | Potency [7] | Potency [8] | Potency [9] | Potency [10] | Potency [11] | Potency [12] | Potency [13] | outcome [14] | Potency [15] | Potency [18] | outcome [16] | activation [19] -1.32%

Cc1ccc([N+](=O)[O-])c(N)c1
inactive: Potency [1] | Potency [2] | Potency [3] | Potency [4] | Potency [5] | Potency [6] | Potency [7] | Potency [8] | Potency [9] | Potency [10] | Potency [11] | Potency [12] | Potency [13] | outcome [14] | Potency [15] | Potency [18] | outcome [16]

CCC1CO1 (stereo unspecified)
inactive: Potency [1] | Potency [2] | Potency [3] | Potency [4] | Potency [5] | Potency [6] | Potency [7] | Potency [8] | Potency [9] | Potency [10] | Potency [11] | Potency [12] | Potency [13] | outcome [14] | Potency [15] | Potency [18] | outcome [16]

CC(O)CC(C)O (stereo unspecified)
inactive: Potency [1] | Potency [2] | Potency [3] | Potency [4] | Potency [5] | Potency [6] | Potency [7] | Potency [8] | Potency [9] | Potency [10] | Potency [11] | Potency [12] | Potency [13] | outcome [14] | Potency [15] | Potency [18] | outcome [16]

O=[N+]([O-])c1ccc(CCO)cc1
inactive: Potency [1] | Potency [4] | Potency [15] | Potency [18] | outcome [16] | Potency [17]

CC/C=C1/OC(=O)c2ccccc21
inactive: Potency [1] | Potency [2] | Potency [3] | Potency [4] | Potency [5] | Potency [6] | Potency [7] | Potency [8] | Potency [9] | Potency [10] | Potency [11] | Potency [12] | Potency [13] | outcome [14] | Potency [15] | Potency [18] | outcome [16] | activation [19] 15.6%

CC(=O)C1(C)CC2=C(CCCC2(C)C)CC1C (stereo unspecified)
inactive: Potency [1] | Potency [2] | Potency [3] | Potency [4] | Potency [5] | Potency [6] | Potency [7] | Potency [8] | Potency [9] | Potency [10] | Potency [12] | Potency [13] | outcome [14] | Potency [15] | Potency [18] | outcome [16] | activation [19] -4.48%

Cc1ccc(CO)cc1
inactive: Potency [1] | Potency [2] | Potency [3] | Potency [5] | Potency [6] | Potency [7] | Potency [8] | Potency [9] | Potency [10] | Potency [12] | Potency [13] | outcome [14] | Potency [15] | Potency [18] | outcome [16] | Potency [17]

CC(=O)CC(C)C
inactive: Potency [1] | Potency [2] | Potency [3] | Potency [5] | Potency [6] | Potency [7] | Potency [8] | Potency [9] | Potency [10] | Potency [11] | Potency [12] | Potency [13] | outcome [14] | Potency [15] | Potency [18] | outcome [16] | activation [19] 2.1%

Cc1ccc(Cl)cc1N
inactive: Potency [1] | Potency [2] | Potency [3] | Potency [4] | Potency [5] | Potency [6] | Potency [7] | Potency [8] | Potency [9] | Potency [10] | Potency [11] | Potency [12] | Potency [13] | outcome [14] | Potency [15] | Potency [18] | outcome [16]

CC(=C/C=C/C(C)=C/C=C/C=C(C)/C=C/C=C(C)/C=C/C(=O)O)/C=C/C(=O)O
inactive: Potency [1] | Potency [2] | Potency [3] | Potency [4] | Potency [5] | Potency [6] | Potency [7] | Potency [8] | Potency [9] | Potency [10] | Potency [11] | Potency [12] | Potency [13] | outcome [14] | Potency [18] | outcome [16] | activation [19] 17%

CCC(C)O (stereo unspecified)
inactive: Potency [1] | Potency [2] | Potency [3] | Potency [4] | Potency [5] | Potency [6] | Potency [7] | Potency [8] | Potency [9] | Potency [10] | Potency [11] | Potency [12] | Potency [13] | outcome [14] | Potency [15] | Potency [18] | outcome [16]

CCCOCC(C)O (stereo unspecified)
inactive: Potency [1] | Potency [2] | Potency [3] | Potency [5] | Potency [6] | Potency [7] | Potency [8] | Potency [9] | Potency [10] | Potency [11] | Potency [12] | outcome [14] | Potency [15] | Potency [18] | outcome [16] | activation [19] -4.67%

CC(C)CO
inactive: Potency [1] | Potency [2] | Potency [3] | Potency [5] | Potency [6] | Potency [7] | Potency [8] | Potency [9] | Potency [10] | Potency [11] | Potency [12] | Potency [13] | outcome [14] | Potency [15] | Potency [18] | outcome [16] | Potency [17]

O=C(O)c1c(Cl)cccc1Cl
inactive: Potency [1] | Potency [2] | Potency [3] | Potency [4] | Potency [5] | Potency [6] | Potency [7] | Potency [8] | Potency [9] | Potency [10] | Potency [11] | Potency [12] | Potency [13] | outcome [14] | Potency [15] | Potency [18] | outcome [16]
